Screening results as filed in PubChem.
Bst PK mod: alters activity of Bacillus stearothermophilus pyruvate kinase; purified pyruvate kinase, luminescence ATP production; ribose 5-phosphate activator present at AC10; Potency, µM; actives 1.2% (n = 51,000); AID 361; in the data active means potency below about 11 µM; inconclusive means mostly about 12 µM to 25 µM;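 the screen sought inhibitors and activators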;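 further: scaled between full activation by ribose 5 phosphate and full inhibition by luteolin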
GBA activity: modulators of human glucocerebrosidase. purified enzyme, resorufin glucoside fluorescence (screen aimed at inhibitors), 20 min. Potency, µM. actives 1.1% (n = 48,000). AID 360; in the data active means potency below about 15 µM; inconclusive means mostly about 16 µM to 33 µM;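 further: the screen sought inhibitors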
Target sequence (P04062 whole entry, looked up): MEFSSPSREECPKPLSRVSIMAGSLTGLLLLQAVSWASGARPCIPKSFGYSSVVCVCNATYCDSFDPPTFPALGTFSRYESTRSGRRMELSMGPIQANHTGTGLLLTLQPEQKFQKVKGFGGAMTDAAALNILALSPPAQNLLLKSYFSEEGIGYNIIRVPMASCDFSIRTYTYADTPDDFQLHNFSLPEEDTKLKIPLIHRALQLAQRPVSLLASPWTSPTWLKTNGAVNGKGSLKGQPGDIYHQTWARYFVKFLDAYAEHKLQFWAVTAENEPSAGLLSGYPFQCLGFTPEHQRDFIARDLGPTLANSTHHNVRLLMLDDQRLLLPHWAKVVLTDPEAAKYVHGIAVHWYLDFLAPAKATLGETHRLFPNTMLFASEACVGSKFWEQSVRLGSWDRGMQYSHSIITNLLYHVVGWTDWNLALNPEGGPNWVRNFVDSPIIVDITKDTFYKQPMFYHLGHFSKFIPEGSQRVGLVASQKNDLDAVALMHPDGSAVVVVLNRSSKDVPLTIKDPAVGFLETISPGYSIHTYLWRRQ
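Normal human glucocerebrosidase (0.2 nM final) was assayed with resorufin β-D-glucopyranoside (30 uM final) in 50mM citric acid/KH2PO4, 10mM sodium taurocholate, 0.01% tween-20, pH 5.9. Compounds were titrated; fluorescence (Ex 548, Em 600) read after 20 min at RT.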
* marks the source's active call; other numbers are inactive results; i = inactive; ? = inconclusive; / = not tested or not shown. Hits are enriched below; roughly 2.3% of the tested compounds scored in any of these assays. Potency means the concentration at half of the fitted maximal effect.

SMILES	Bst PK mod	GBA activity
CC(C)(C)n1ncc2c(=O)n(CC(=O)c3ccc(Cl)cc3)cnc21	/	>76.9
Cc1ccc2c(c1)cc(C)c1nnc(SCC(=O)NCc3ccco3)n12	4.16*	>76.9
COc1ccccc1-n1cc(C(=O)NCC(=O)N2CCN(c3ccccn3)CC2)c2ccccc2c1=O	?	>76.9
NC(=O)CSc1nnc(COc2ccccc2)n1C1CCCCC1	>57	>76.9
CC(C)(C)n1ncc2c(=O)n(Cc3c(F)cccc3Cl)cnc21	9.95*	>76.9
COc1ccc(OC)c(C2/C(=C(\O)c3c(C)nc4ccccn34)C(=O)C(=O)N2CCCN(C)C)c1 (stereo not given)	>57	>76.9
COc1ccccc1Cn1c(=O)c2ccccc2n2c(SCC(=O)N3CCCCC3)nnc12	>57	>76.9
CCN(CC)CCCOc1nc(C)nc2c1oc1ccccc12	>57	>76.9
O=C(CCN1C(=O)c2ccccc2C1=O)Nc1ccc(-c2cn3ccsc3n2)cc1	>57	>76.9
COc1cccc(-c2nc(-c3ccccn3)no2)c1OC	i	>76.9
COc1cccc(NS(=O)(=O)c2ccc(Br)s2)c1	>57	14.3*
Cc1ccc(-c2csc3nnc(SCC(=O)Nc4cccc(C)n4)n23)cc1	>57	>76.9
CN(C)c1ccc(NC(=O)c2sc(SCC(=O)Nc3nccs3)nc2N)cc1	10*	/
O=C(c1cc2c(=O)oc3ccccc3c2s1)N1CCN(c2ccccn2)CC1	>57	>76.9
CC(=O)N1CCc2cc(S(=O)(=O)CCC(=O)Nc3c(C)n(C)n(-c4ccccc4)c3=O)ccc21	>57	>76.9
Cn1c(=O)[nH]c(=O)c2c1nc(N1CCCCC1)n2CC(O)CN1CCCCC1 (stereo not given)	>57	>76.9
Clc1ccc(-c2nnc(-c3ccccc3)o2)c(Cl)c1	2.55*	>76.9
COc1ccc2sc(N3C(=O)C4CC=C(C)CC4C3=O)nc2c1 (stereo not given)	/	>76.9
COc1ccc(N2CCN(CCNC(=O)CCS(=O)(=O)c3cccc4nsnc34)CC2)cc1	>57	>76.9
O=C(CSc1nnc(Cc2csc(Nc3cccc(Cl)c3)n2)o1)N1CCc2ccccc21	>57	14.5*
CC(C)(C)OC(=O)N1Cc2ccccc2C[C@H]1C(=O)O	>57	>76.9
O=C(Nc1ccc(N2CCOCC2)cc1)C1CC1	>57	>76.9
Cc1ccc(NC(=O)c2ccc3ccccc3n2)nc1	6.87*	?
Cc1cccc(Nc2nc(N)nc(CN3CCN(c4ccccc4F)CC3)n2)c1	>57	1.43*
COc1ccc(Cn2c(CCCO)nc3ccccc32)cc1OC	>25.6	/
SMILES	Bst PK mod	GBA activity
O=c1nc(-c2ccccc2)c2ccccc2[nH]1	>57	>76.9
COc1cccc(C(=O)Cn2c(N3CCCCC3)nc3c2c(=O)n(C)c(=O)n3C)c1	>57	>76.9
CCNC(=O)N1C(=O)C2(OCCO2)c2ccccc21	>57	>76.9
CC(C)(C)OC(=O)N1CC=C2C(C#N)=C(N)C(C#N)(C#N)C(c3cccs3)C2C1 (stereo not given)	>57	?
COc1ccc(-c2nn3c(-c4ccc(F)cc4)nnc3s2)cc1	/	>76.9
CN(Cc1cccs1)C(=O)COc1ccc(-c2nnco2)cc1	>57	>76.9
NC(=O)c1ccccc1NS(=O)(=O)Cc1ccc(Cl)cc1	>57	>76.9
CNc1oc(Cc2cccc3ccccc23)nc1C#N	?	>76.9
COc1cccc(OC)c1C(=O)Nc1ccc(N2CCN(S(C)(=O)=O)CC2)cc1	>57	>76.9
COc1ccc(N2CCN(Cc3nc(N)nc(Nc4ccccc4OC)n3)CC2)cc1	>57	3.92*
COc1cccc(C2CC(c3ccccc3Cl)Nc3ncnn32)c1 (stereo not given)	8.35*	i
O=C(O)c1ccccc1NS(=O)(=O)c1ccccc1C(F)(F)F	>57	>76.9
CCNc1nc(NCC)n2c(SCc3nc4ccccc4c(=O)[nH]3)nnc2n1	7*	>76.9
Cc1ccc2nc(-c3ccc(NC(=O)c4ccco4)cc3)[nH]c2c1	7.2*	?
CCN1CCN(c2cc(C)c3cc(NC(=O)c4ccc(Br)o4)ccc3n2)CC1	>57	5.06*
c1ccc2nc3c(nc2c1)[nH]c1ccccc13	4.15*	>76.9
CCOC(=O)c1sc(NC(=O)c2ccc(Br)o2)cc1C	6.37*	?
O=C1c2oc3ccc(F)cc3c(=O)c2C(c2ccccc2)N1CC1CCCO1 (stereo not given)	>57	>76.9
COc1ccc(/C(O)=C2/C(=O)C(=O)N(CCCN(C)C)C2c2cccc(Cl)c2)cc1OC (stereo not given)	>25.6	/
COc1ccc(N2CCN(C(=O)c3ccc(C)c(Cl)c3)CC2)cc1	6.38*	>76.9
Nc1nc2c(s1)CCc1c-2cnn1-c1ccccc1	10.1*	>76.9
Cc1noc(/C=C/N(C)C)c1S(=O)(=O)N1CCCC(C(=O)NCc2ccccc2Cl)C1 (stereo not given)	>57	/
CCOc1ccccc1NC(=O)Cn1nnc(-c2ccc(OCC)c(OCC)c2)n1	>57	>76.9
Cn1cccc1-c1nc2ccc(NC(=O)c3ccco3)cc2[nH]1	i	/
CC(C)=CC(=O)Nc1ccc(Br)cc1	/	>76.9
SMILES	Bst PK mod	GBA activity
CCC(=O)Nc1ccc(C(=O)Cn2nc(C(=O)O)c3ccccc3c2=O)cc1	>57	4.62*
COc1cccc(-c2cc3nc(-c4ccccc4)cc(N4CCC5(CC4)OCCO5)n3n2)c1	/	>76.9
C=CCc1ccc(OCCCCCN2CCOCC2)c(OC)c1	>57	i
O=C(COc1ccccc1O)Nc1ccc(Cl)cc1	10.6*	>76.9
O=C(c1csc2c1CCCCC2)N1CCN(c2ncccn2)CC1	i	>76.9
N#Cc1cc2c(nc1SCc1cccnc1)CCC2	>57	>76.9
COc1ccc(N2CCN(Cc3cc(=O)oc4ccc(Cl)cc34)CC2)cc1	>57	>76.9
NS(=O)(=O)c1ccc(Nc2nc(-c3ccc(O)cc3)cs2)cc1	?	>76.9
N#Cc1nc(Cc2cccc3ccccc23)oc1NCCN1CCCCC1	6.33*	/
O=C(c1ccc(NS(=O)(=O)c2cccc3cccnc23)cc1)N1CCOCC1	?	>76.9
Brc1cnc(N2CCCC2)nc1N1CCOCC1	>57	14.6*
Cc1cc2n(n1)C(c1ccco1)Nc1ccccc1-2 (stereo not given)	9.51*	>76.9
COc1ccc(C(=O)Nc2nc(-c3cccs3)cs2)cc1	?	>76.9
COc1nc(-c2ccccc2)ccc1-c1noc(-c2ccc(F)cc2)n1	>57	>76.9
Cc1nc(N2CCOCC2)[nH]c(=O)c1CCC(C)C	>57	>76.9
C=CCn1c(-c2c[nH]c3ccccc23)n[nH]c1=S	>11.4	>76.9
OCCNc1nc(N2CCN(Cc3ccccc3)CC2)nc2ccccc12	/	13.2*
Cc1cc(C(=O)CN2C(=O)c3ccccc3S2(=O)=O)c(C)n1-c1ccccc1	?	>76.9
CC(C)Oc1cccc(C(=O)Nc2ccc(NC(=O)c3ccco3)cc2)c1	>57	11.2*
Clc1cccc(-c2nc(-c3ccccn3)no2)c1	3.28*	>76.9
CCOC(=O)C1CCCN(C(=O)CCC(=O)Nc2ccc3nc(N4CCOCC4)cc(C)c3c2)C1 (stereo not given)	>57	2.59*
COc1cc(C(=O)Nc2cc(C)ccn2)cc(OC)c1OC	>57	>76.9
COc1ccc(OC)c(S(=O)(=O)Nc2ccc(O)c(Sc3ncn[nH]3)c2)c1	>57	>76.9
O=C(c1n[nH]c2ccccc12)N1CCN(S(=O)(=O)c2ccc3ccccc3c2)CC1	9.22*	/
Cn1c(CSCc2ccc(F)cc2)nnc1SCC(=O)Nc1nccs1	>57	>76.9
Cc1ccc(C)c(N2CCN(C(=O)CN(C)S(=O)(=O)c3cnc[nH]3)CC2)c1	>57	>76.9
COc1cc(OC)cc(C(=O)N2CCC(n3c(C)nc4cc(F)ccc43)CC2)c1	>57	>76.9
CCOc1ccc(C2C=C(c3ccc(C)cc3)Nc3nnnn32)cc1 (stereo not given)	>57	i
Cn1nnnc1SCc1ccc(C(=O)Nc2nccs2)cc1	0.996*	>76.9
CC(=O)[C@H]1[C@@H]2C(=O)N(c3cccc(Cl)c3)C(=O)[C@@H]2[C@H]2c3ccccc3C=CN21	>11.4	/
